Test results: PubChem BioAssay (EPA / NIEHS)
A structure can be active in one record and inactive in another. Calls of active or inactive are those of the source. How the source made its calls: active means hit-call score of the fitted dose curve at least 0.9, where 1 is the maximum; inactive means score below 0.9.

Tests used:
[1] = ATG_E_Box_CIS: Attagene CIS-FACTORIAL HepG2 Assay for human Enhancer Box (E-box) (AID 2282936); details: HepG2 E-box cis-reporter transcription, actives raise or lower the signal
Procedure, shortened: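 HepG2 cells transiently transfected with multiplexed cis-element reporter units, dosed 24 h; reporter mRNA quantified by RT-PCR, 6-FAM labelling, HpaI digestion and capillary electrophoresis. E-box (USF1) signal fitted bidirectionally vs DMSO.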

[2] = ATG_EGR_CIS: Attagene CIS-FACTORIAL HepG2 Assay for human Early Growth Response 1 (EGR1) (AID 2282938); details: HepG2 Attagene CIS-FACTORIAL EGR reporter mRNA; actives raise or lower the signal
Procedure, shortened: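 Activity is taken as induction or loss of reporter mRNA versus DMSO, fitted bidirectionally. Transcripts from cis-regulated reporter units in transiently transfected HepG2 were measured after 24 h by RT-PCR with capillary electrophoresis.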

[3] = ATG_M_19_CIS: Attagene CIS-FACTORIAL HepG2 Assay for M19 Transcription Factor (Internal Marker) (AID 2282939); details: HepG2 Attagene CIS-FACTORIAL M19 internal marker reporter; actives raise or lower the signal
Procedure, shortened: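 Chemical-treated HepG2 (24 h) with MRTU constructs; reporter transcripts detected by fluorescent RT-PCR fragment analysis on capillary electrophoresis. Internal background marker, DMSO as baseline.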

[4] = ATG_ERE_CIS: Attagene CIS-FACTORIAL HepG2 Assay for Estrogen Response Element (ERE) (AID 2282940); details: HepG2 ERE cis-reporter, Attagene RNA transcript; actives raise or lower the signal
Procedure, shortened: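 Human liver cells (HepG2) bearing transiently transfected, promoter-regulated reporter units were exposed 24 h. Reporter mRNA induction was detected by capillary electrophoresis of labelled RT-PCR products and fitted bidirectionally to DMSO.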

[5] = ATG_Ets_CIS: Attagene CIS-FACTORIAL HepG2 Assay for human Erythroblast Transformation Specific (ETS) (AID 2282941); details: HepG2 ETS cis-reporter transcription, actives raise or lower the signal
Procedure, shortened: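 Human HepG2 hepatoma cells were transiently transfected with promoter-driven reporter constructs and treated for 24 hours. Reporter transcripts were quantified by RT-PCR with fluorescent primer extension; bidirectional curve fitting used DMSO as reference.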

[6] = target: Hepatocyte nuclear factor 3-beta (Homo sapiens) (UniProt Q9Y261); experiment: ATG_FoxA2_CIS: Attagene CIS-FACTORIAL HepG2 Assay for human Forkhead box A2 (FOXA2) (AID 2282942); details: HepG2 cis-reporter transcription factor activity, 24 h; actives raise or lower the signal
Chain of Hepatocyte nuclear factor 3-beta (Homo sapiens) (Q9Y261 whole entry, looked up): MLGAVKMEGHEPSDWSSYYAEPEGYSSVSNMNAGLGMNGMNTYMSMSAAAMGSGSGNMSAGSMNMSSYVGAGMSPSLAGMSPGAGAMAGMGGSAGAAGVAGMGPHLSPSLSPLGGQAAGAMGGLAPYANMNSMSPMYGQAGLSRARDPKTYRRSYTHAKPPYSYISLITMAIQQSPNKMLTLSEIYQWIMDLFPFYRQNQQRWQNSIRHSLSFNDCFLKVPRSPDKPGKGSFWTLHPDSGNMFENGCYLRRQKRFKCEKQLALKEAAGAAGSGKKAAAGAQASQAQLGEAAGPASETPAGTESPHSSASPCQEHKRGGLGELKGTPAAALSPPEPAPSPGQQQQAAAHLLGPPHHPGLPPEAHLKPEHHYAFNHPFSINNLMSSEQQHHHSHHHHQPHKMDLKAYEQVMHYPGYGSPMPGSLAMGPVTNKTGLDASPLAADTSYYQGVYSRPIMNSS
Procedure, shortened: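 Reporter transcript induction is measured by fluorescence after capillary electrophoresis of RT-PCR products from HepG2 cells exposed 24 h. Cis-regulated reporter units report endogenous factor activity; curves fitted both directions against DMSO.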

[7] = ATG_FoxO_CIS: Attagene CIS-FACTORIAL HepG2 Assay for human Forkhead box O (FoxO) (AID 2282943); details: HepG2 Attagene cis-reporter, FoxO element, mRNA; actives raise or lower the signal
Procedure, shortened: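 Read-out: fluorescence of 6-FAM-labelled reporter cDNA fragments resolved by capillary electrophoresis. Transiently transfected HepG2 cells were dosed for 24 h; activity fitted in both directions relative to DMSO controls.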

[8] = ATG_GLI_CIS: Attagene CIS-FACTORIAL HepG2 Assay for human Zinc Finger Protein GLI1 (AID 2282945); details: HepG2, Attagene cis-factorial reporter mRNA, GLI element; actives raise or lower the signal
Procedure, shortened: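 Transiently transfected HepG2 cells report endogenous transcription factor activity via cis-element-driven reporter units. After 24 h compound exposure, reporter mRNA was measured by RT-PCR with capillary electrophoresis; bidirectional fitting against DMSO baseline.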

[9] = ATG_GRE_CIS: Attagene CIS-FACTORIAL HepG2 Assay for human Glucocorticoid Response Elements (GRE) (AID 2282947); details: HepG2 GRE cis-reporter, Attagene multiplex mRNA; actives raise or lower the signal
Procedure, shortened: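 Transiently transfected HepG2 cells carrying GRE cis-reporter units (endogenous TF activity) dosed 24 h; reporter mRNA quantified by RT-PCR, 6-FAM labelling, HpaI digestion and capillary electrophoresis. Bidirectional fit versus DMSO baseline.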

[10] = ATG_ISRE_CIS: Attagene CIS-FACTORIAL HepG2 Assay for human Interferon Regulatory Factor 1 (IRF1) binding to an Interferon-Stimulated Response Element (ISRE) (AID 2282948); details: HepG2 ISRE cis-reporter (Attagene), mRNA transcription readout; actives raise or lower the signal
Procedure, shortened: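 Cell-based cis-reporter assay; HepG2; 24 h exposure; reporter mRNA by RT-PCR plus capillary electrophoresis fluorescence; activity in either direction scored relative to DMSO.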

[11] = ATG_M_32_CIS: Attagene CIS-FACTORIAL HepG2 Assay for M32 Transcription Factor (Internal Marker) (AID 2282949); details: HepG2 Attagene cis-factorial M32 reporter, mRNA; actives raise or lower the signal;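 further: background control marker of the multiplexed CIS panel rather than a real target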
Procedure, shortened: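 HepG2 cells transiently transfected with multiplexed cis-regulated reporter units, dosed 24 h. Reporter mRNA quantified by RT-PCR, 6-FAM labelling, HpaI digestion and capillary electrophoresis; bidirectional fit vs DMSO.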

[12] = target: Hypoxia-inducible factor 1-alpha (Homo sapiens) (UniProt Q16665); experiment: ATG_HIF1a_CIS: Attagene CIS-FACTORIAL HepG2 Assay for human Hypoxia Inducible Factor 1 (HIF1A) (AID 2282951); details: HepG2 Attagene cis-factorial HIF1a reporter transcription; actives raise or lower the signal
Chain of Hypoxia-inducible factor 1-alpha (Homo sapiens) (Q16665 whole entry, looked up): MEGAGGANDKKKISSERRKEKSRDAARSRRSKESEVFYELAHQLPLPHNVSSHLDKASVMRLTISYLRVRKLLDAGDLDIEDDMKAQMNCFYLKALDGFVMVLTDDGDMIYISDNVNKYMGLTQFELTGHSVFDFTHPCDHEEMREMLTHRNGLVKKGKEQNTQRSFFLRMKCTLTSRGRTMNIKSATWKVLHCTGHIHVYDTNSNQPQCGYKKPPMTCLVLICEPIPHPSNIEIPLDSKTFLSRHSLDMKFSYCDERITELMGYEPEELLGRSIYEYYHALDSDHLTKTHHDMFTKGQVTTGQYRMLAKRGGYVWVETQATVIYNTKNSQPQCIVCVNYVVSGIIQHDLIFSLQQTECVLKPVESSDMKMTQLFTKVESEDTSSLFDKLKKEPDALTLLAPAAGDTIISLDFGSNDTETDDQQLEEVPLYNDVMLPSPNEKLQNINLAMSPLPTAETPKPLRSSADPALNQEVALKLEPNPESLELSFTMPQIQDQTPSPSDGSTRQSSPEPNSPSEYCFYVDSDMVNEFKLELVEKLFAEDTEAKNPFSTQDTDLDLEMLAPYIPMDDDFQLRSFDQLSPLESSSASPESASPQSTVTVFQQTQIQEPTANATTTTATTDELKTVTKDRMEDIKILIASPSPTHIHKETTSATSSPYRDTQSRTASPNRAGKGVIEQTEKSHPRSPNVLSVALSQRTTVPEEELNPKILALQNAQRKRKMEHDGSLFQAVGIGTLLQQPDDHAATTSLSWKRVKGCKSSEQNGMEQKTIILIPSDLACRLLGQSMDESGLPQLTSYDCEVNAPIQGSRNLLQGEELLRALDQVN
Procedure, shortened: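 Fluorescence intensity of capillary-separated, 6-FAM-labelled reporter amplicons gives mRNA induction in HepG2 cells carrying transfected cis-promoter reporter units; cells exposed 24 h, responses fitted up or down from DMSO.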

[13] = target: Heat shock factor protein 1 (Homo sapiens) (UniProt Q00613); experiment: ATG_HSE_CIS: Attagene CIS-FACTORIAL HepG2 Assay for human Heat Shock Transcription Factor 1 (HSE) (AID 2282953); details: HepG2 HSE cis-reporter, Attagene RNA transcription; actives raise or lower the signal
Chain of Heat shock factor protein 1 (Homo sapiens) (Q00613 whole entry, looked up): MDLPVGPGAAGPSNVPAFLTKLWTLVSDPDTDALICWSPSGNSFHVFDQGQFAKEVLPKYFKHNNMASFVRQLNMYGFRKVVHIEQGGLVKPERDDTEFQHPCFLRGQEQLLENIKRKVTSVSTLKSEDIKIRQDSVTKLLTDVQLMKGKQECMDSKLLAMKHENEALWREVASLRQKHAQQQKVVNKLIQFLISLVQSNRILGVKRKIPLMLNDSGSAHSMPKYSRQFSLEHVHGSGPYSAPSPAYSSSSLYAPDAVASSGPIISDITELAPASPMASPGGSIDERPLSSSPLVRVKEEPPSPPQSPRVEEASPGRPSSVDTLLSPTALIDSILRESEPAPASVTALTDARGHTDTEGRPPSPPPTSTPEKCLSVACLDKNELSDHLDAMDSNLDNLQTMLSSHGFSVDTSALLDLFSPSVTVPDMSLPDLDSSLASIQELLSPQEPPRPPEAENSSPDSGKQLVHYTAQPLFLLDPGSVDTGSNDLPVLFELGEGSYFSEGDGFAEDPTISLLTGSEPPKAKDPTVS
Procedure, shortened: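 Liver-derived HepG2 cells carry transiently introduced multiple reporter units governed by cis promoters. Reporter RNA measured 24 h post-dose through reverse transcription, PCR amplification, fluorescent labelling and capillary electrophoresis, normalised to DMSO.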

[14] = ATG_MRE_CIS: Attagene CIS-FACTORIAL HepG2 Assay for human Metal Responsive Element (MRE) (AID 2282954); details: HepG2 MRE cis-reporter transcription, Attagene multiplex; actives raise or lower the signal
Procedure, shortened: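 HepG2 cells transiently transfected with cis-element-driven reporter units; mRNA measured 24 h after dosing. Reporter transcripts quantified by RT-PCR, FAM labelling, HpaI digestion and capillary electrophoresis; bidirectional fit versus DMSO.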

[15] = ATG_PBREM_CIS: Attagene CIS-FACTORIAL HepG2 Assay for human Phenobarbital-responsive Enhancer Module (PBREM) (AID 2282955); details: HepG2 PBREM cis-reporter, Attagene multiplexed transcription; actives raise or lower the signal
Procedure, shortened: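 Cells were transfected with cis-element reporter units and treated for 24 h, after which RNA was extracted and reporter transcripts measured by RT-PCR and capillary electrophoresis.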

[16] = ATG_GATA_CIS: Attagene CIS-FACTORIAL HepG2 Assay for human GATA Binding Protein (AID 2282944); details: HepG2 GATA cis-element reporter, Attagene multiplex mRNA; actives raise or lower the signal
Procedure, shortened: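 Transfected cis-reporter HepG2 cells were treated with chemicals for 24 hours. Total RNA was then converted to cDNA, amplified with reporter-specific primers and analysed by fluorescent capillary electrophoresis, using DMSO-treated wells as baseline.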

[17] = target: Bile acid receptor (Homo sapiens) (UniProt Q96RI1); experiment: ATG_IR1_CIS: Attagene CIS-FACTORIAL HepG2 Assay for human Nuclear Receptor Subfamily 1 Group H Member 4 (NR1H4), IR1 submotif (AID 2282946); details: IR1 reporter transcription, actives raise or lower the signal
Chain of Bile acid receptor (Homo sapiens) (Q96RI1 whole entry, looked up): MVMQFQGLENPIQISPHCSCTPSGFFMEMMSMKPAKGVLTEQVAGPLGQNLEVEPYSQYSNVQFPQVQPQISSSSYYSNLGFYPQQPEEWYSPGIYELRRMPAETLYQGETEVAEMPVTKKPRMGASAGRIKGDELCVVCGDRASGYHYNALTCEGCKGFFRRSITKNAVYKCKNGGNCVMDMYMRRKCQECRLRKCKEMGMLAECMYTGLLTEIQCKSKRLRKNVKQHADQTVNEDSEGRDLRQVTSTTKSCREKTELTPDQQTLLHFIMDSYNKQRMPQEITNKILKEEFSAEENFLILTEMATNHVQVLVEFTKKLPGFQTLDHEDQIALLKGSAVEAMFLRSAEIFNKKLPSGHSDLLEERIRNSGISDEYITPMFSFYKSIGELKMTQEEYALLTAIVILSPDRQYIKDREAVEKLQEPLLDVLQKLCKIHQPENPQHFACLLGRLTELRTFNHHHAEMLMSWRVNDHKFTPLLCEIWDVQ
Procedure, shortened: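 HepG2 cells transiently transfected with multiple cis-promoter-driven reporter units to measure endogenous transcription factor activity; 24 h exposure. Reporter mRNA read by RT-PCR, FAM labelling, HpaI digestion and capillary electrophoresis. Bidirectional fit versus DMSO.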

[18] = ATG_M_06_CIS: Attagene CIS-FACTORIAL HepG2 Assay for M06 Transcription Factor (Internal Marker) (AID 2282950); details: HepG2 Attagene CIS-FACTORIAL M06 internal marker reporter; actives raise or lower the signal
Procedure, shortened: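 Cells (HepG2, transiently carrying cis-driven reporter units) receive chemical for 24 h before RNA isolation. Reporter cDNA is PCR-amplified, FAM-labelled by primer extension, HpaI-digested and sized on a capillary analyser.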

[19] = target: Hepatocyte nuclear factor 6 (Homo sapiens) (UniProt Q9UBC0); experiment: ATG_HNF6_CIS: Attagene CIS-FACTORIAL HepG2 Assay for human Hepatocyte Nuclear Factor 6 (HNF6) (AID 2282952); details: HepG2 Attagene cis-factorial HNF6 reporter transcription; actives raise or lower the signal
Chain of Hepatocyte nuclear factor 6 (Homo sapiens) (Q9UBC0 whole entry, looked up): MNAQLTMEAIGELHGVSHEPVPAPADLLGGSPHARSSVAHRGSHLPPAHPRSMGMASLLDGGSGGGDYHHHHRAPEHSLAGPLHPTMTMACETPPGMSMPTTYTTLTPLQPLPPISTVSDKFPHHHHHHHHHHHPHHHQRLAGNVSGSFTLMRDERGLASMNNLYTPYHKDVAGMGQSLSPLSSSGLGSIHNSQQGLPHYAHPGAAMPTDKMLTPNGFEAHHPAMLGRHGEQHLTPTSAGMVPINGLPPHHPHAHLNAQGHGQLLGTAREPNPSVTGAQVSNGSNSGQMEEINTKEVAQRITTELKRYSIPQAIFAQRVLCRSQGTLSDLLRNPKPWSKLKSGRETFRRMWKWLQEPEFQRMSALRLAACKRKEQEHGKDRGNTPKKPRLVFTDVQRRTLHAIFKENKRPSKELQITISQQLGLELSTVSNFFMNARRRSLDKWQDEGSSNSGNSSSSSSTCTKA
Procedure, shortened: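 HepG2 cells transiently transfected with cis-element-driven multiple reporter transcription units, dosed 24 h; reporter mRNA quantified by RT-PCR, FAM primer extension, HpaI digestion and capillary electrophoresis; bidirectional fit versus DMSO baseline.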

Measured: AC50

CC1(C)C(C=C(Cl)Cl)C1C(=O)OC(C#N)c1ccc(F)c(Oc2ccccc2)c1 (stereo unspecified)
inactive: [1] | [2] | [3] | [4] | [5] | [6] | [7] | [8] | [9] | [10] | [11] | [12] | [13] | [14] | [15]

CNC(=O)CSP(=S)(OC)OC
inactive: [1] | [2] | [3] | [4] | [5] | [6] | [7] | [8] | [10] | [11] | [12] | [13] | [15]

O=C(O)COc1ccc(Cl)cc1Cl
inactive: [1] | [2] | [3] | [5] | [6] | [7] | [8] | [9] | [10] | [11] | [12] | [14]

N#CN
inactive: [1] | [2] | [3] | [4] | [5] | [6] | [7] | [16] | [8] | [9] | [10] | [11] | [12] | [13] | [15]

CCC(C)(NC(=O)c1cc(Cl)c(C)c(Cl)c1)C(=O)CCl (stereo unspecified)
inactive: [1] | [2] | [3] | [4] | [5] | [6] | [7] | [8] | [17] | [9] | [10] | [11] | [18] | [12] | [13] | [14] | [15]

CNC(=O)/C=C(\C)OP(=O)(OC)OC
inactive: [1] | [2] | [3] | [4] | [5] | [6] | [7] | [8] | [17] | [9] | [10] | [11] | [12] | [13] | [15]

COP(=O)(OC)OC=C(Cl)Cl
inactive: [1] | [3] | [4] | [5] | [6] | [7] | [8] | [11] | [12] | [13]
active: [2] 14.4 µM | [10] 50 µM

CCN(CC)C(=O)SCc1ccc(Cl)cc1
active: [2] 23.5 µM
inactive: [1] | [3] | [4] | [5] | [6] | [7] | [8] | [17] | [9] | [10] | [11] | [18] | [12] | [13]

O=C(NC(=O)c1c(F)cccc1F)Nc1ccc(OC(F)(F)C(F)OC(F)(F)F)c(Cl)c1 (stereo unspecified)
inactive: [1] | [2] | [3] | [4] | [5] | [6] | [7] | [8] | [9] | [10] | [11] | [18] | [12] | [13]

COc1cc(OC)nc(NC(=O)NS(=O)(=O)c2cc(NC=O)ccc2C(=O)N(C)C)n1
inactive: [1] | [2] | [3] | [4] | [5] | [6] | [7] | [8] | [17] | [9] | [10] | [11] | [18] | [12] | [19] | [13] | [15]

CC[C@H](C)[C@H]1O[C@]2(C=C[C@@H]1C)C[C@@H]1C[C@@H](C/C=C(\C)[C@@H](O[C@H]3C[C@H](OC)[C@@H](O[C@H]4C[C@H](OC)[C@@H](O)[C@H](C)O4)[C@H](C)O3)[C@@H](C)/C=C/C=C3\CO[C@@H]4[C@H](O)C(C)=C[C@@H](C(=O)O1)[C@]34O)O2 (tested in a mixture with another compound)
inactive: [1] | [2] | [3] | [4] | [5] | [6] | [7] | [8] | [9] | [10] | [11] | [12] | [13] | [15]

COC(=O)c1ccccc1S(=O)(=O)NC(=O)Nc1nc(C)nc(OC)n1
active: [7] 75.5 µM
inactive: [1] | [2] | [3] | [5] | [6] | [7] | [8] | [17] | [10] | [11] | [12] | [13]

C#CCN1C(=O)COc2cc(F)c(N3C(=O)C4=C(CCCC4)C3=O)cc21
inactive: [1] | [2] | [3] | [4] | [5] | [6] | [7] | [8] | [9] | [10] | [11] | [12] | [19] | [13] | [14] | [15]

Clc1ccccc1-c1nnc(-c2ccccc2Cl)nn1
inactive: [1] | [2] | [3] | [4] | [5] | [6] | [7] | [8] | [10] | [11] | [12] | [13] | [15]
